# Measurements: publication PMC7862700, “An all-to-all approach to the identification of sequence-specific readers for epigenetic DNA modifications on cytosine”
# Experiments:
# Assay in all cases: DAPPL (digital affinity profiling via proximity ligation, sequencing); 10 mM Tris-HCl pH 7.5, 50 mM NaCl, 1 mM DTT, 4% glycerol, room temperature, 30 min; GST-TFs on glutathione beads, 16-mer random dsDNA library, 0.1% formaldehyde crosslink after washing; high values mean tight binding
# FLI1 = biological target: T1, FLI1 (Homo sapiens, UniProt Q01543 1-452); conditions: protein: recombinant; tags: N-terminal GST; dsDNA, one strand shown
# T1 sequence: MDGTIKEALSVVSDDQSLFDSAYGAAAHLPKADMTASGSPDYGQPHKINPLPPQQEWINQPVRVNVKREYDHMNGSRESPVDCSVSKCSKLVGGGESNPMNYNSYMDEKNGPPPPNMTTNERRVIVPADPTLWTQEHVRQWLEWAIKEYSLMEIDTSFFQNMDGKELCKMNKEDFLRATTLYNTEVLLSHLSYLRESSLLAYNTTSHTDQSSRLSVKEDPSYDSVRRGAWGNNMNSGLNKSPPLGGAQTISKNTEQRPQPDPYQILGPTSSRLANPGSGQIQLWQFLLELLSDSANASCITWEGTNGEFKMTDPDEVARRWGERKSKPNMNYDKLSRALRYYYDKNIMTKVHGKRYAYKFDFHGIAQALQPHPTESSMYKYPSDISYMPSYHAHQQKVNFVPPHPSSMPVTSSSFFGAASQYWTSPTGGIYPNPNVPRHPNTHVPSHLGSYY
# Summary of the method: (§1)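 Sequencing on an Illumina NextSeq500 followed washing, crosslinking with 0.1% formaldehyde, proximity ligation (BsaI/T4 ligase, 1 h, 37 °C) and PCR amplification of pools that had been incubated for 30 min at room temperature with 200 nmole of a random double-stranded 16-mer DNA library in Tris/NaCl/DTT/glycerol buffer. Each pool held DNA-barcoded human transcription factors, expressed in yeast as GST fusions and captured on glutathione beads, plus a tag-only sample. Binding signal is a hexamer's read frequency for a factor divided by its frequency in the tag-only sample.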
# ELK1 = biological target: T2, ELK1 (Homo sapiens, UniProt P19419 1-428); conditions: protein: recombinant; tags: N-terminal GST; dsDNA, one strand shown
# T2 sequence: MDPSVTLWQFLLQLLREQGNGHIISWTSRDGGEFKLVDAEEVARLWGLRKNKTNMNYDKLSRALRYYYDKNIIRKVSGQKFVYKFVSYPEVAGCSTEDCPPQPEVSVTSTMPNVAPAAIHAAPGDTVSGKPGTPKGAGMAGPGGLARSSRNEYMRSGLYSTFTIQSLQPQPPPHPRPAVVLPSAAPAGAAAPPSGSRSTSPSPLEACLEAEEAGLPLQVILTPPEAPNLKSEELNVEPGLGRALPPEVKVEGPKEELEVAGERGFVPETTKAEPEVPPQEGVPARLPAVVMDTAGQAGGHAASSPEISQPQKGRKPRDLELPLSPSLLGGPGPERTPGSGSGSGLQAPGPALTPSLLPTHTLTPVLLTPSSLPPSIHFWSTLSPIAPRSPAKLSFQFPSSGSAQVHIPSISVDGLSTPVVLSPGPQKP
# Summary of the method: as §1
# GABPA = biological target: T3, GABPA (Homo sapiens, UniProt Q06546 1-454); conditions: protein: recombinant; tags: N-terminal GST; dsDNA, one strand shown
# T3 sequence: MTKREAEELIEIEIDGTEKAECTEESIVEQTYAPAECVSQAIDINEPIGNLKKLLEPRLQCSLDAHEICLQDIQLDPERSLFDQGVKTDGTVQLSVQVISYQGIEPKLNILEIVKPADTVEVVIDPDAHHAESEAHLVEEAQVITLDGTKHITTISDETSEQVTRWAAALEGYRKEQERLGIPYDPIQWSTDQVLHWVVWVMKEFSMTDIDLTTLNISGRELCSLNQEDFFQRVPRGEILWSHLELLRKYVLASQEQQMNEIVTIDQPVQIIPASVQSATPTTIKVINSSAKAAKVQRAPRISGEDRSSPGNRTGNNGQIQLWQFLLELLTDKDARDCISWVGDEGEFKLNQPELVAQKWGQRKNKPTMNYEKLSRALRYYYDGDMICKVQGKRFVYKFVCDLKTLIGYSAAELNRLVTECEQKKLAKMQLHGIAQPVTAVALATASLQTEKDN
# Summary of the method: as §1
# ERG = biological target: T4, ERG (Homo sapiens, UniProt P11308 1-479); conditions: protein: recombinant; tags: N-terminal GST; dsDNA, one strand shown
# T4 sequence: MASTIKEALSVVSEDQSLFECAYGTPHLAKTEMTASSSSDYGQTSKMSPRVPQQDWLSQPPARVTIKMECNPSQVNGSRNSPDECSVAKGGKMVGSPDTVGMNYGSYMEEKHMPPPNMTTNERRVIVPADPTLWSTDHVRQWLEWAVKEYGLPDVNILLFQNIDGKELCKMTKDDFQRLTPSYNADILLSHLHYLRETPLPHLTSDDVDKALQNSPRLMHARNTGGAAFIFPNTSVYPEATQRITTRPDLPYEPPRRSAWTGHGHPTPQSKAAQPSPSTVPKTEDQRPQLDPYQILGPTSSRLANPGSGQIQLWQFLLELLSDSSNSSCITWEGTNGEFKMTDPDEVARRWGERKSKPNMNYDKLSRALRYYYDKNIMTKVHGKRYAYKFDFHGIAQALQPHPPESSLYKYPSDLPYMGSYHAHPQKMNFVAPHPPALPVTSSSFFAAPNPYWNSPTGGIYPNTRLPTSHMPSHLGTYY
# Summary of the method: as §1
# ELF1 = ELF1 (Homo sapiens, UniProt P32519 1-619); conditions: protein: recombinant; tags: N-terminal GST; dsDNA, one strand shown
# Sequence of ELF1 (P32519 whole entry): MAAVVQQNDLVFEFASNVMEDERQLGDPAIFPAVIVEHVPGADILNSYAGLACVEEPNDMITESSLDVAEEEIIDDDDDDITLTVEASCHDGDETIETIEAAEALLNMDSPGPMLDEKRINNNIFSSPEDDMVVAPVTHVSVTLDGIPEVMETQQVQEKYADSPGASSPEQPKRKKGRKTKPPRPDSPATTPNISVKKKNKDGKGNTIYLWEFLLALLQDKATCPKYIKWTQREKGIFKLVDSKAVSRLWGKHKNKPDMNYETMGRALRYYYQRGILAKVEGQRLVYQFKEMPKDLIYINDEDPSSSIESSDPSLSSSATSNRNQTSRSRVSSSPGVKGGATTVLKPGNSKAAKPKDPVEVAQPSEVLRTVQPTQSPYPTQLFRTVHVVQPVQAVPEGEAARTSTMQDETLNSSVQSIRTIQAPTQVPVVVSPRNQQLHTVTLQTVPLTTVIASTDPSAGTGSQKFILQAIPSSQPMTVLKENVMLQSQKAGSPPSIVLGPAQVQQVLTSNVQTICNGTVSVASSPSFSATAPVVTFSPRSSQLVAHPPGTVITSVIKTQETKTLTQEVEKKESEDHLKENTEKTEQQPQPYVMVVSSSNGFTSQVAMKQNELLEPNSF
# Summary of the method: as §1
# EHF = biological target: T5, EHF (Homo sapiens, UniProt Q9NZC4 1-300); conditions: protein: recombinant; tags: N-terminal GST; dsDNA, one strand shown
# T5 sequence: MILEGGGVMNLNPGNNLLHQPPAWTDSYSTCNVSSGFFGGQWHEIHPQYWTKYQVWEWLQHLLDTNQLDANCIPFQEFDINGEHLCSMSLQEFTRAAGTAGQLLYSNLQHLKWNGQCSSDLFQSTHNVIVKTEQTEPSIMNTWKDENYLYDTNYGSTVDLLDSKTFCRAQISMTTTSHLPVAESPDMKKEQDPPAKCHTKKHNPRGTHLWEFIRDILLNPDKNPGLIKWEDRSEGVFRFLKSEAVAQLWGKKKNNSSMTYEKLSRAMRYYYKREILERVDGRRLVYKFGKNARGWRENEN
# Summary of the method: as §1
# SPI1 = SPI1 (Homo sapiens, UniProt P17947 1-270); conditions: protein: recombinant; tags: N-terminal GST; dsDNA, one strand shown
# Summary of the method: as §1
# SPIB = SPIB (Homo sapiens, UniProt Q01892 1-262); conditions: protein: recombinant; tags: N-terminal GST; dsDNA, one strand shown
# Sequence of SPIB (Q01892 whole entry): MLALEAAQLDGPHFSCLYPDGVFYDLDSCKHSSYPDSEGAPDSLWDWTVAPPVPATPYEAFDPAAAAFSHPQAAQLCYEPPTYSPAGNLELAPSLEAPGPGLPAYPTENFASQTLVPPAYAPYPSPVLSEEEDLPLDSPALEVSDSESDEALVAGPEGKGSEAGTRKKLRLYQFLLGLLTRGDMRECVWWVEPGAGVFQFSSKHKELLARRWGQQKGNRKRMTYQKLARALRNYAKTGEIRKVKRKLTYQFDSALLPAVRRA
# Summary of the method: as §1
# ELK3 = biological target: T6, ELK3 (Homo sapiens, UniProt P41970 1-407); conditions: protein: recombinant; tags: N-terminal GST; dsDNA, one strand shown
# T6 sequence: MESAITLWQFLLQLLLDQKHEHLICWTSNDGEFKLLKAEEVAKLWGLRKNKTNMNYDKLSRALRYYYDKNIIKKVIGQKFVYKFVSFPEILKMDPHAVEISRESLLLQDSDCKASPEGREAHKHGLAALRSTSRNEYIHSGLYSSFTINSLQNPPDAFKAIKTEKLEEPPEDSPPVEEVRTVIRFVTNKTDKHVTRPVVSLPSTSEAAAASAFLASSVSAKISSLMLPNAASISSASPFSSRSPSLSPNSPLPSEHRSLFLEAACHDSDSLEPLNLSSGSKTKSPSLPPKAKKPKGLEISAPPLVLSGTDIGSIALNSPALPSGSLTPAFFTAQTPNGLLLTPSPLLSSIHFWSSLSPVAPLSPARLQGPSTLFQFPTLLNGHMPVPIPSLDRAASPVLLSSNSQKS
# Summary of the method: as §1
# FEV = biological target: T7, FEV (Homo sapiens, UniProt Q99581 1-238); conditions: protein: recombinant; tags: N-terminal GST; dsDNA, one strand shown
# T7 sequence: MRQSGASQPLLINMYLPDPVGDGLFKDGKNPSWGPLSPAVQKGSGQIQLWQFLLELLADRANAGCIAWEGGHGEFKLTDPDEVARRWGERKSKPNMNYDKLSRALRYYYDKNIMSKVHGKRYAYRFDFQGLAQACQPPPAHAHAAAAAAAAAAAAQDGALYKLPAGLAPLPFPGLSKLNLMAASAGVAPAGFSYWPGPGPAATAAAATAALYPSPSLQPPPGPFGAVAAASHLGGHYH
# Summary of the method: as §1
# ETV5 = ETV5 (Homo sapiens, UniProt P41161 1-510); conditions: protein: recombinant; tags: N-terminal GST; dsDNA, one strand shown
# Sequence of ETV5 (P41161 whole entry): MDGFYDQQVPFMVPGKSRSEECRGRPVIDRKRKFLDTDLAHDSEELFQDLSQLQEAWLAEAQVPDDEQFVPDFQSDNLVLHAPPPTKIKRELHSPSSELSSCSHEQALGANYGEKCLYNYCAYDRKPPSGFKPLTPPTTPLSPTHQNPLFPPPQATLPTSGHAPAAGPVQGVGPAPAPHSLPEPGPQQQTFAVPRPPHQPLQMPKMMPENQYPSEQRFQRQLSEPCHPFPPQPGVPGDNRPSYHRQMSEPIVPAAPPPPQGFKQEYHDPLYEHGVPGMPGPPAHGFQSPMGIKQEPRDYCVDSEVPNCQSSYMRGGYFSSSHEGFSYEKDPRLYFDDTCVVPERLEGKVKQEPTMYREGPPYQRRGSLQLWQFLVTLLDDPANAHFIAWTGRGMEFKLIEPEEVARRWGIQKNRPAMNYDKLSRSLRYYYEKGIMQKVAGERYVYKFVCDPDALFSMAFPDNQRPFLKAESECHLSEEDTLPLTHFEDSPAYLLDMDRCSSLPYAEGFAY
# Summary of the method: as §1
# HSF1 = HSF1 (Homo sapiens, UniProt Q00613 1-529); conditions: protein: recombinant; tags: N-terminal GST; chain copies: 3; dsDNA, one strand shown
# Sequence of HSF1 (Q00613 whole entry): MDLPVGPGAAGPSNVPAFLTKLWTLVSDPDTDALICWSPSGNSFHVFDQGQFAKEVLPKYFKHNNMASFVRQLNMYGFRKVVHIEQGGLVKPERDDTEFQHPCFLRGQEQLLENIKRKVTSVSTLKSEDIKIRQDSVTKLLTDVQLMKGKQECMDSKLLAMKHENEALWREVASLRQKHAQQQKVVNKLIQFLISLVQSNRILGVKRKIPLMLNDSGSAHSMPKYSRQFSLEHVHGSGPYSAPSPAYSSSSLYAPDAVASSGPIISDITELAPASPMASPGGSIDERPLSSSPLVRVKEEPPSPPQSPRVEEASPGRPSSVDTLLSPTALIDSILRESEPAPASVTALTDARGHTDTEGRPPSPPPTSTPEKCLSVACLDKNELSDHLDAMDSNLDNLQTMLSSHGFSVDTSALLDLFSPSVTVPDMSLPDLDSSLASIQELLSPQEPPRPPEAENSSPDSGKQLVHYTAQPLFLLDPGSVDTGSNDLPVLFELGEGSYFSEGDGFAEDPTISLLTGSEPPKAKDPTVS
# Summary of the method: as §1
# SPIC = biological target: T8, SPIC (Homo sapiens, UniProt Q8N5J4 1-248); conditions: protein: recombinant; tags: N-terminal GST; dsDNA, one strand shown
# T8 sequence: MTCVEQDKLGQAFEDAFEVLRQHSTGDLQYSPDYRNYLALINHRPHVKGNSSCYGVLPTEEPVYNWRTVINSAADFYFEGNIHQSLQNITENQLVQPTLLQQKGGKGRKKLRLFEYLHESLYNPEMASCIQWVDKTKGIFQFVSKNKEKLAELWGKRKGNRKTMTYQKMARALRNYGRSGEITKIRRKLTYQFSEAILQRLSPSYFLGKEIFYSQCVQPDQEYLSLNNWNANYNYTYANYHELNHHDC
# Summary of the method: as §1
# ELF4 = ELF4 (Homo sapiens, UniProt Q99607 1-663); conditions: protein: recombinant; tags: N-terminal GST; dsDNA, one strand shown
# Sequence of ELF4 (Q99607 whole entry): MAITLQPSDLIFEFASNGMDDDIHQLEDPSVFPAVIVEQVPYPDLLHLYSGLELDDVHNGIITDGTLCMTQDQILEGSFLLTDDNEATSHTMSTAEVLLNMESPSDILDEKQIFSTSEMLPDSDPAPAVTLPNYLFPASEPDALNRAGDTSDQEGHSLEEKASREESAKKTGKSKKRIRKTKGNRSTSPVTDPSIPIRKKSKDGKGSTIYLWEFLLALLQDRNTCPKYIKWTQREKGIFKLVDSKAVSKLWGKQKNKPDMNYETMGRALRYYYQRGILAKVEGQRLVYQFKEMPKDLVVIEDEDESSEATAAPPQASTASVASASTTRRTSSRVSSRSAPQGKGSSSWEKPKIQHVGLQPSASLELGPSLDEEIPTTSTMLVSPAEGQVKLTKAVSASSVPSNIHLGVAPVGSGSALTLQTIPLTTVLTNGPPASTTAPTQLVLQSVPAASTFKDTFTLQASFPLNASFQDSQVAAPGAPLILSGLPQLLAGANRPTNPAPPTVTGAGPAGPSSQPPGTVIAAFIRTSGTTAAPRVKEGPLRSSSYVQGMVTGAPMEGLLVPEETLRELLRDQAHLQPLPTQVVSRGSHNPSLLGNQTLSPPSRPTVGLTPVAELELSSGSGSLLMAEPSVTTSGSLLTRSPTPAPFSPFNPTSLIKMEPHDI
# Summary of the method: as §1
# ELK4 = biological target: T9, ELK4 (Homo sapiens, UniProt P28324-2 1-405); conditions: protein: recombinant; tags: N-terminal GST; dsDNA, one strand shown
# T9 sequence: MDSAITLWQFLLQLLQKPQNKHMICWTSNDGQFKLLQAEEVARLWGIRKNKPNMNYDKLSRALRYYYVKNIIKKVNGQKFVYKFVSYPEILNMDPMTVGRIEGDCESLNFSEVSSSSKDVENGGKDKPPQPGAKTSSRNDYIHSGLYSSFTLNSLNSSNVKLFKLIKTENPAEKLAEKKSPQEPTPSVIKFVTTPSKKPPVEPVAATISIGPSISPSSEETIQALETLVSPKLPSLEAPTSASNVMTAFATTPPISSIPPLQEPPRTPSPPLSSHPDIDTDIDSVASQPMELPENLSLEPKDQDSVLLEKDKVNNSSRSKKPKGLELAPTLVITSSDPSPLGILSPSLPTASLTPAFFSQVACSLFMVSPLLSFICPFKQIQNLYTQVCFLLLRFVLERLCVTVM
# Summary of the method: as §1
# ETV2 = biological target: T10, ETV2 (Homo sapiens, UniProt O00321 1-342); conditions: protein: recombinant; tags: N-terminal GST; dsDNA, one strand shown
# T10 sequence: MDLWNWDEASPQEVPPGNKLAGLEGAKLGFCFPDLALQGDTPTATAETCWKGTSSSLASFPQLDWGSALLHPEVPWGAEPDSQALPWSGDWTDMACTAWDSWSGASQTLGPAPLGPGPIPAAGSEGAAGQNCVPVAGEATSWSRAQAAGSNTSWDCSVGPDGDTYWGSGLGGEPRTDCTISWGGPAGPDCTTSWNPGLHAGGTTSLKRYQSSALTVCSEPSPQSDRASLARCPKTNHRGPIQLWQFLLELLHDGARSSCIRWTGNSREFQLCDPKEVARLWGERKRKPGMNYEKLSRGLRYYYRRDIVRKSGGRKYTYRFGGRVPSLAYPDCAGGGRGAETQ
# Summary of the method: as §1
# ELF3 = biological target: T11, ELF3 (Homo sapiens, UniProt P78545 1-371); conditions: protein: recombinant; tags: N-terminal GST; dsDNA, one strand shown
# T11 sequence: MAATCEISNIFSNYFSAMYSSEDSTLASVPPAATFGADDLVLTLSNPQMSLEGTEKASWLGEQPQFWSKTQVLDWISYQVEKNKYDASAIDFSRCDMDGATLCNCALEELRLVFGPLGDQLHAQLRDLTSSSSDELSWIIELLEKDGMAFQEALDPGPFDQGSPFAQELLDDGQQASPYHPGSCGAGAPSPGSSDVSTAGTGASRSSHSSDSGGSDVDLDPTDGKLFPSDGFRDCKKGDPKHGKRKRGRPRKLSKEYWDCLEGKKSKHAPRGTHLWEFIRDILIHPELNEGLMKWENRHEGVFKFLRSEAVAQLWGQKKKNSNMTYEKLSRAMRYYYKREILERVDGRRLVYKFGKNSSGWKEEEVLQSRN
# Summary of the method: as §1
# CRX = CRX (Homo sapiens, UniProt O43186 1-299); conditions: protein: recombinant; tags: N-terminal GST; dsDNA, one strand shown
# Sequence of CRX (O43186 whole entry): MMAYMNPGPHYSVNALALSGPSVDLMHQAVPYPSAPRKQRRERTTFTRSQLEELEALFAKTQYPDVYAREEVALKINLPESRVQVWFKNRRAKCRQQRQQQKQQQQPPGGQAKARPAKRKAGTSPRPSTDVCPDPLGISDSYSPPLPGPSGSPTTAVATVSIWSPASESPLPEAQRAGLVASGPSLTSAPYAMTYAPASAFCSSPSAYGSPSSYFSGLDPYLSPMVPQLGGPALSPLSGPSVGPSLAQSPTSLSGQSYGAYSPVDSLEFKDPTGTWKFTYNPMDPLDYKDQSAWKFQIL
# Summary of the method: as §1
# ETV1 = ETV1 (Homo sapiens, UniProt P50549 1-477); conditions: protein: recombinant; tags: N-terminal GST; dsDNA, one strand shown
# Sequence of ETV1 (P50549 whole entry): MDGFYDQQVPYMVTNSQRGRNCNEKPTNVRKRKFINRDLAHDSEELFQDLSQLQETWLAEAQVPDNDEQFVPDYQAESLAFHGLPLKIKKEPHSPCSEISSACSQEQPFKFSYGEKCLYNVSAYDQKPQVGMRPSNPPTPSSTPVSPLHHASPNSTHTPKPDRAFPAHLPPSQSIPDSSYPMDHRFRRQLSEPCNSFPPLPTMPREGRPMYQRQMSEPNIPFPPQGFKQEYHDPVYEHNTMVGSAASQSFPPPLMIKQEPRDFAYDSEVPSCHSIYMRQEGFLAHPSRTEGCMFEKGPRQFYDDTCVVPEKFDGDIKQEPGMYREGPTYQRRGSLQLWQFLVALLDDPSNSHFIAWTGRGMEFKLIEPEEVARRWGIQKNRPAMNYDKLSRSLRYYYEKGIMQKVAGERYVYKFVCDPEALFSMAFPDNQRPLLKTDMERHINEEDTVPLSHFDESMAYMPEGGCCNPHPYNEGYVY
# Summary of the method: as §1
sequence,measurement,setting,value
ACTGAT,binding signal,FLI1,"1.22 fold enrichment (6-mer frequency, TF over GST control)"
same,binding signal,ELK1,"1.31 fold enrichment (6-mer frequency, TF over GST control)"
same,binding signal,GABPA,"1.27 fold enrichment (6-mer frequency, TF over GST control)"
same,binding signal,ERG,"1.3 fold enrichment (6-mer frequency, TF over GST control)"
same,binding signal,ELF1,"1.28 fold enrichment (6-mer frequency, TF over GST control)"
same,binding signal,EHF,"1.27 fold enrichment (6-mer frequency, TF over GST control)"
same,binding signal,SPI1,"1.31 fold enrichment (6-mer frequency, TF over GST control)"
same,binding signal,SPIB,"1.19 fold enrichment (6-mer frequency, TF over GST control)"
same,binding signal,ELK3,"1.26 fold enrichment (6-mer frequency, TF over GST control)"
same,binding signal,FEV,"1.19 fold enrichment (6-mer frequency, TF over GST control)"
same,binding signal,ETV5,"1.21 fold enrichment (6-mer frequency, TF over GST control)"
same,binding signal,HSF1,"1.22 fold enrichment (6-mer frequency, TF over GST control)"
same,binding signal,SPIC,"1.51 fold enrichment (6-mer frequency, TF over GST control)"
same,binding signal,ELF4,"1.23 fold enrichment (6-mer frequency, TF over GST control)"
same,binding signal,ELK4,"1.34 fold enrichment (6-mer frequency, TF over GST control)"
same,binding signal,ETV2,"1.19 fold enrichment (6-mer frequency, TF over GST control)"
same,binding signal,ELF3,"1.21 fold enrichment (6-mer frequency, TF over GST control)"
same,binding signal,CRX,"1.38 fold enrichment (6-mer frequency, TF over GST control)"
same,binding signal,ETV1,"1.32 fold enrichment (6-mer frequency, TF over GST control)"
